The panel holds about 83,000 compounds, 20% with a hit somewhere; the sample as a whole holds those more often.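 For each line, cells grew in 96-well plates with the test compound present at a single concentration for 48 hours.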 Unmarked numbers belong to inactive results. Calls of active or inactive are those of the source. The calls were made as follows: active = growth percent below 10; inactive = the rest.

Holding throughout (assay): NCI-60 one-dose screen, 48 h (100 = growth as untreated, 0 = no growth, -100 = all killed)
Common to all, as to settings: 10 µM unless noted

In test [1] the test system is SR leukemia.
Test [2] relates to RPMI-8226 leukemia.
Test [3] concerns OVCAR-8 ovarian.
Test [4] relates to OVCAR-5 ovarian.
For test [5], the system named is OVCAR-4 ovarian.
Test [6] deals with SK-OV-3 ovarian.
Test [7] deals with IGROV1 ovarian.
The subject of test [8] is OVCAR-3 ovarian.
Test [9] has as its system HS 578T breast.
The test system of test [10] is NCI/ADR-RES ovarian.

Turning to `CCCCn1sc(=O)n(Cc2ccc(CNC(=O)OCc3ccc4c(Br)cc(Br)c(O)c4n3)cc2)c1=O`, the growth is 5.73% (active) in [1]; 18.7% in [2]; 13.7% in [3]; 52% in [4]; 51.7% in test [5]; 34.6% in test [6]. Further, the growth is 15.7% in test [7], -0.408% (active) in [8], 18.6% in test [9] and 9.82% (active) in test [10].
On to `CC1COCC(C)N1C1=C(Cl)C(=O)c2ccccc2C1=O` (stereo not given), for which the growth was 41.6% in test [1]; 52.5% in test [2]; 47.4% in test [3]; 106% in [4]; -4.76% (active) in test [5]; 95.9% in [6]. Also, the growth is 50.4% in test [7], 46.1% in test [8], 100% in test [9] and 76.8% in [10].
As to `COc1ccc(C/C(C)=C(\c2ccc(O)cc2)c2ccc(OCCN3CCCC3)cc2)cc1`, the growth in test [1] was 82.4%; in test [2] it was 105%; in test [3], 103%; in [4], 99.1%; in test [5], 104%; in [6] it was 100%. Moreover, the growth in test [7] was 103%; in [8], 108%; in test [9] it was 101%; in [10], 104%.
On to `COc1ccc(C2C(C#N)=C(N)Oc3c2sc2c(Br)cccc32)cc1` (stereo not given), for which the growth was 8.82% (active) in test [1]; 12.5% in test [2]; 35.1% in [3]; 50.5% in test [4]; 64.4% in test [5]; 35.2% in test [6]. Further, the growth in [7] was 42.7%; in test [8], 10.6%; in test [9], 41.8%; in test [10] it was 6.27% (active).
For the molecule `N#C/C(=C\c1ccc(Cl)cc1Cl)C(=O)Nc1ncc(Cc2ccc(Cl)c(Cl)c2)s1`, the growth was 59.6% in test [1]; 92.9% in [2]; 91.6% in test [3]; 71.5% in [4]; 82.8% in test [5]; 96.6% in test [6]. In addition, the growth in test [7] is 85.6%; in test [8], 98.9%; in test [9] it was 94.3%; in [10], 83.2%.
Turning to `CCOC(=O)C(=Cc1cccc(C#N)c1)C(=O)OCC`, the growth in test [1] is 7.73% (active); in test [2], 15.1%; in test [3] it was 71.6%; in test [4] it was 60.1%; in test [5], 88.2%; in [6] it was 91.3%. Moreover, the growth in test [7] is 59.8%; in test [8], 61.2%; in [9], 93.9%; in [10] it was 47.6%.
In the case of `COc1ccc(Cl)cc1Nc1nc(C(F)(F)F)ccc1C(=O)N/N=C/c1ccccc1Cl`, the growth in [1] is -15.1% (active); in [2], -56.6% (active); in test [3], 11.2%; in test [4], 22%; in test [5], -18.3% (active); in test [6], 11.7%. Further, the growth was 4.17% (active) in [7], 1.6% (active) in [8], 9.51% (active) in [9] and 0.235% (active) in test [10].
Regarding `C#CC#CC#CC#CC#CC#CC#CC#CCC1OCC(COC(=O)O[C@@H](C(=O)O[C@H]2C[C@@]3(O)[C@@H](OC(=O)c4ccccc4)[C@@H]4[C@]5(OC(C)=O)CO[C@@H]5C[C@H](O)[C@@]4(C)C(=O)[C@H](OC(C)=O)C(=C2C)C3(C)C)[C@@H](NC(=O)c2ccccc2)c2ccccc2)O1` (stereo not given in full), the growth in [1] was 12.4%; in [2], 7.03% (active); in test [3], 14.8%; in test [4], 18.8%; in test [5], 59.5%; in test [6], 41.9%. Moreover, the growth in test [7] is 22.2%; in test [8] it was 4.93% (active); in test [9], -4.44% (active); in test [10], 93.5%.
On to `CCNC(=O)Oc1ccc(/C(=C(/C)Cc2ccc(OC)cc2)c2ccc(OCCN3CCCCCC3)cc2)cc1`, for which the growth in test [1] is -51.7% (active); in [2], 20.3%; in test [3], 75.4%; in test [4], 94.8%; in test [5] it was 87.9%; in test [6], 87.7%. Moreover, the growth in [7] is 78%; in test [8] it was 59.5%; in test [9], 67.2%; in [10], 76.7%.
For `O=C(/C=C\c1ccco1)/C=C/c1ccco1`, the growth was 103% in [1]; 99.1% in test [2]; 99.8% in [3]; 95.1% in [4]; 105% in test [5]; 104% in test [6]. Also, the growth was 110% in test [7], 134% in test [8], 105% in test [9] and 105% in test [10].
Consider `Nc1n[nH]c2ccc([C@@H]3Nc4cc5[nH]ncc5cc4[C@H]4C5CCC(C5)[C@@H]34)cc12` (stereo not given in full), for which the growth in test [1] was 20%; in [2] it was 5.15% (active); in test [3], 29.7%; in test [4] it was 31.2%; in test [5], 43.3%; in [6] it was 52.8%. For the same molecule, the growth in test [7] was 22.7%; in test [8], -27.6% (active); in test [9], 32%; in test [10] it was 21.6%.
Turning to `O=C1NC(=O)c2c1c1c3ccccc3[nH]c1c1oc3cc(Br)ccc3c21`, the growth in [1] is 24.4%; in test [2], 63.1%; in test [3] it was 81.8%; in test [4], 98.9%; in test [5], 77.4%; in test [6], 93.8%. Moreover, the growth in [7] was 36.2%; in test [8] it was 89.9%; in test [9], 77.3%; in test [10], 77.3%.
With `O=C(CCCCCCN1CC(=O)N2[C@@H](c3ccc(Cl)cc3)c3[nH]c4ccccc4c3C[C@H]2C1=O)NO`, the growth in test [1] is 20.2%; in test [2], 22.4%; in test [3], 57.7%; in test [4], 69.9%; in test [5], 59.3%; in [6], 82.9%. Besides, the growth in test [7] was 53.8%; in test [8] it was 66.7%; in [9], 67.9%; in [10], 93%.
Consider `CCOC(=O)c1ccc2c(c1)c1c(C)c3ccncc3c(C)c1n2C`, for which the growth is 26.8% in [1]; -1.7% (active) in test [2]; 3.64% (active) in [3]; -11% (active) in [4]; -12.8% (active) in test [5]; 0.282% (active) in test [6]. Further, the growth in test [7] was -25.5% (active); in test [8], -20.4% (active); in test [9] it was -4.98% (active); in test [10], -12.5% (active).
Turning to `Cc1c(Cl)cccc1C(=O)Nc1nc2c(s1)CN(C(=O)Nc1cccc(C(F)(F)F)c1)CC2`, the growth in [1] was 13.5%; in test [2], 7.93% (active); in test [3], 14.8%; in [4], 37%; in test [5], 28.8%; in test [6], 34.1%. Further, the growth in [7] is 22.6%; in [8] it was -11.8% (active); in [9], 30.4%; in test [10], -27.2% (active).
Regarding `CCN(CC)c1ccc(/C=N\NC(=O)c2cccc(Nc3ccnc(C(F)(F)F)c3)c2)c(O)c1`, the growth in [1] is 131%; in test [2] it was 6.52% (active); in [3], 37.3%; in test [4] it was 48.6%; in test [5], 18.8%; in test [6], 19.5%. For the same molecule, the growth in [7] was 79.9%; in [8] it was 30.9%; in test [9], 57.8%; in test [10] it was 29.4%.
With `C=C1C(=O)O[C@H]2[C@H]1CC/C(CNC(=O)c1cc3ccccc3[nH]1)=C\CC[C@@]1(C)O[C@@H]21`, the growth in test [1] was -37.4% (active); in test [2], -29% (active); in [3], -26.2% (active); in test [4], -46% (active); in test [5], -7.16% (active); in [6], 68%. The growth in test [7] is -26.3% (active); in test [8], -93.8% (active); in test [9], 42.7%; in [10] it was 22.4%.
As for `CNC(=O)c1c(NC(=O)c2ccc(C(C)(C)C)cc2)sc2c(CN(C)C)c(O)ccc12`, the growth in [1] was 3.65% (active); in [2] it was -28.1% (active); in [3], 23.7%; in [4] it was -30.9% (active); in [5], 67.5%; in test [6], 34.1%. The growth is 20.3% in test [7], 32.7% in [8], 54.7% in test [9] and 11.4% in test [10].
`C=NNc1ccccc1`: the growth was 74% in test [1]; 97.6% in [2]; 95.1% in test [3]; 109% in [4]; 102% in test [5]; 102% in [6]. For the same molecule, the growth in test [7] is 88.7%; in [8], 102%; in [9], 97.7%; in test [10], 84.4%.
With `Nc1c(C(=O)Nc2ccncc2)sc2nc3c(cc12)CCCCC3`, the growth is 43.6% in test [1]; 47.2% in test [2]; 65.2% in test [3]; 83.4% in test [4]; 55.8% in test [5]; 75.8% in [6]. Further, the growth was 98.9% in test [7], 88.9% in test [8], 85.1% in [9] and 75.5% in [10].
As to `CCOC(=O)C1=C(C)N=C2SC=C(c3ccccc3)N2[C@H]1c1cn[nH]c1-c1ccc(Cl)cc1`, the growth is -31.2% (active) in test [1]; -8.38% (active) in test [2]; 50.9% in test [3]; 108% in test [4]; 55.6% in test [5]; 62.5% in test [6]. Further, the growth in test [7] was -24.4% (active); in test [8], 22.5%; in test [9], 45.6%; in [10], 69.4%.
`O=C(O)c1cccc(N/C=C/C(=O)c2cc3cc(Br)ccc3oc2=O)c1`: the growth was 105% in [1]; 101% in test [2]; 105% in test [3]; 98.8% in [4]; 95.1% in test [5]; 98.9% in [6]. Moreover, the growth in test [7] is 106%; in test [8], 95.8%; in test [9], 94.7%; in test [10], 104%.
Regarding `O=C(CCl)Nc1ccc2c(Nc3cc(O)ccc3Cl)ncnc2c1`, the growth in test [1] is -22.5% (active); in test [2] it was -45.9% (active); in [3] it was -33.9% (active); in test [4], -74.7% (active); in [5] it was -65.2% (active); in test [6] it was -4.95% (active). Also, the growth in test [7] is -71.2% (active); in test [8], -83.4% (active); in test [9], 4.71% (active); in [10], -39.8% (active).
As for `CCN(CC)CCOc1ccc(Nc2ncc3cc(-c4ccc(O)cc4)c(=O)n(C)c3n2)cc1`, the growth in [1] was -20.5% (active); in test [2], 70.6%; in [3], 55.7%; in [4], 57.9%; in test [5], 110%; in [6] it was 53%. For the same molecule, the growth in test [7] was 23.2%; in test [8], 71.1%; in [9], 33.5%; in [10], 84%.
Consider `COC1=CC(c2ccc[nH]2)=N/C1=C\c1[nH]c(C)c(CC(=O)OCc2ccccc2)c1C`, for which the growth in [1] is -25.5% (active); in [2], -41.1% (active); in [3], 9.46% (active); in [4] it was 9.74% (active); in test [5], 10.5%; in [6], 11%. Also, the growth was -3.67% (active) in [7], -49.5% (active) in test [8], -6.47% (active) in [9] and 1.3% (active) in test [10].
For `CN1CCN(Cc2ccc(NC(=O)c3cncc(C#Cc4cnn5ccccc45)c3)cc2C(F)(F)F)CC1`, the growth was -21.2% (active) in test [1]; -17.5% (active) in [2]; 9.77% (active) in test [3]; 4.3% (active) in [4]; -2.15% (active) in [5]; 15.5% in [6]. Moreover, the growth in test [7] is 3.17% (active); in [8] it was 0.315% (active); in test [9], -15.4% (active); in test [10], -6.37% (active).
On to `O=C(NCc1ccc2c(c1)OCO2)NCC1CCCC(CNC(=O)NCc2ccc3c(c2)OCO3)C1` (stereo not given), for which the growth was 95.2% in [1]; 102% in [2]; 100% in test [3]; 108% in [4]; 96.1% in test [5]; 99.1% in test [6]. Besides, the growth in [7] is 106%; in test [8], 108%; in [9] it was 97.1%; in test [10], 104%.

These data come from PubChem BioAssay (NCI).
